Our source for the Potency and viability values is PubChem BioAssay (NCATS).

Values joined by “and” are separate entries in the source; they are usually repeats but may differ in a detail not shown here. Identical values can stand only once. Records with an inconclusive call do not appear. A number with no mark means an inactive call. Active and inactive are the calls of the source. Calls come from the whole dose curve; as a rule, active = well fitted curve in the direction sought with a large enough effect; inconclusive = small, poorly fitted or top-dose-only effect, or another doubt; inactive = no such curve, though single readings can be large; an effect the other way counts as inactive or inconclusive.

The target of test [1] is Aldehyde dehydrogenase, mitochondrial (Homo sapiens) (UniProt P05091). Put plainly: qHTS for Inhibitors of the Aldehyde Dehydrogenase Family (ALDH2) Primary screen (AID 2061308). Note: nearly all actives have a fitted effect of over 55% in size. Note: potency is the fitted concentration of half-maximal effect. Background: Quantitative high-throughput screening tests each substance at several concentrations.
Test [2] addresses Retinaldehyde dehydrogenase 3 (Homo sapiens) (UniProt P47895). Put plainly: qHTS for Inhibitors of the Aldehyde Dehydrogenase Family (ALDH1A3) Primary screen (AID 2061315).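 Note: plate controls were DMSO vehicle for no effect and reference inhibitor for full effect.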
A short description of test [3]: BET inhibitor-based combinations targeting novel dependencies in MECOM-rearranged (r) AML: OCI-AML3 cell line (AID 2202232). Note: nearly all actives have a fitted effect of over 35% in size. Note: potency is the fitted concentration of half-maximal effect. Conditions: Potency: OCI-AML3 viability. The method in brief: (§1)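 Here, 11-point titrations of each agent were applied to 500 seeded cells and incubated 48 hr; CellTiter-Glo signal, scaled against DMSO and empty wells, was integrated as AUC, then Z-scored within the individual line.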

Test [4] can be described thus: BET inhibitor-based combinations targeting novel dependencies in MECOM-rearranged (r) AML: MV-4-11 cell line (AID 2202233). Note: potency is the fitted concentration of half-maximal effect; nearly all actives have a fitted effect of over 45% in size. In outline: (§2)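 Normalized to DMSO and empty-well controls, the luminescence data from CellTiter-Glo after 48 hr drug exposure were fitted across 11 concentrations. Reported metrics are area under the dose-response curve and its Z-transformed form.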

Test [5] is described as follows: BET inhibitor-based combinations targeting novel dependencies in MECOM-rearranged (r) AML: HNT-34 cell line (AID 2202234). Note: nearly all actives have a fitted effect of over 35% in size. Note: potency is the fitted concentration of half-maximal effect. The method in brief: as §2
The nature of test [6]: BET inhibitor-based combinations targeting novel dependencies in MECOM-rearranged (r) AML: AML-194 cell line (AID 2202237; note: nearly all actives have a fitted effect of over 40% in size; note: potency is the fitted concentration of half-maximal effect). In outline: as §1
Test [7] can be described thus: BET inhibitor-based combinations targeting novel dependencies in MECOM-rearranged (r) AML: SET-2 cell line (AID 2202231).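 For viability: plate controls were DMSO treated cells for no effect and wells without cells for full effect.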 Note: nearly all actives have a fitted effect of over 35% in size. Note: potency is the fitted concentration of half-maximal effect. As to conditions: SET-2 AML cells viability, CellTiter-Glo luminescence, 48 h; viability: hits give low values, concentration not given here. In outline:
as §1
On the technique in general: In ATP-based viability assays light output follows the ATP content of the culture.

A short description of test [8]: BET inhibitor-based combinations targeting novel dependencies in MECOM-rearranged (r) AML: UCSD-AML1 cell line (AID 2202235). Note: nearly all actives have a fitted effect of over 40% in size. Note: potency is the fitted concentration of half-maximal effect. The method in brief:
as §2

Test [9] can be described thus: BET inhibitor-based combinations targeting novel dependencies in MECOM-rearranged (r) AML: AML-191 cell line (AID 2202236; note: nearly all actives have a fitted effect of over 35% in size; note: potency is the fitted concentration of half-maximal effect). The method in brief: as §1
The target in test [10] is Retinaldehyde dehydrogenase 3 (Homo sapiens) (UniProt P47895). As to the kind of experiment: qHTS for Inhibitors of the Aldehyde Dehydrogenase Family (ALDH1A3) Confirmatory screens (AID 2061311). Note: nearly all actives have a fitted effect of over 60% in size. Note: potency is the fitted concentration of half-maximal effect.
Test [11] has as its target Aldehyde dehydrogenase 1A1 (Homo sapiens) (UniProt P00352). As to the kind of experiment: qHTS for Inhibitors of the Aldehyde Dehydrogenase Family (ALDH1A1) Confirmatory screens (AID 2061316). Note: nearly all actives have a fitted effect of over 65% in size. Note: potency is the fitted concentration of half-maximal effect.

The viability is a read-out of living cells in per cent, often relative to untreated cells.

Turning to `O=C(C1CC1)N1CC[C@@H](Cn2c(-c3ccc(-c4ccc5occc5c4)cc3)nc3cnccc32)C1`, the Potency entry in test [1] and in test [2] was “inactive” each time. Further, the Potency was 10.5 µM (active) in [3], 20.9 µM (active) in test [4] and 26.3 µM (active) in test [5].
For the molecule `CN(C)Cc1ccc(-c2nc3cccc4c3n2CCNC4=O)cc1`, the Potency entry in [1], in test [2] and in [3] was “inactive” in each case. In addition, the Potency was 18.6 µM (active) in test [5] and 23.5 µM (active) in test [6].
On to `C[C@@H]1CCN(C(=O)CC#N)C[C@@H]1N(C)c1ncnc2[nH]ccc12`, for which the Potency entry in test [1] and in [2] was “inactive” in each case. In addition, the Potency in test [7] is 1.48 µM (active); in test [8] it was 0.059 µM (active).
On to `Cc1onc(-c2ccc(F)cc2)c1COc1ccc(C(=O)N2CCS(=O)(=O)CC2)cn1`, for which the Potency result in test [1], in [2], in test [3], in [5], in test [8] and in test [9] was “inactive” each time. Moreover, in test [6], the Potency result was “inactive”. Besides, the viability in test [7] is 112%.
`CN1CCN(c2cccc(Nc3nc4c(-c5ccc(S(C)(=O)=O)cc5)cccn4n3)c2)CC1`: the Potency result in test [1] and in test [2] was “inactive” in each case. Further, the Potency is 4.17 µM (active) in [7]; 0.662 µM (active) in test [4]; 2.35 µM (active) in [5]; 1.66 µM (active) in test [8]; 5.9 µM (active) in test [9]; 13.2 µM (active) in test [6].
For `O=C1NC(=O)/C(=C/c2cccc(C(F)(F)F)c2)S1`, the Potency entry in test [1], in test [2], in [3], in test [9] and in test [6] was “inactive” in each case.
With `C=CC(=O)N1CCC[C@@H](n2nc(-c3ccc(Oc4ccccc4)cc3)c3c(N)ncnc32)C1`, the Potency result in [1], in test [2] and in test [3] was “inactive” each time. Also, the values for the Potency in test [4] and in test [5] were 2.95 µM (active) and 5.9 µM (active), respectively.
As to `Cc1c(F)ccc(C(=O)Nc2cc([N+](=O)[O-])ccc2N2CCN(C)CC2)c1Cl`, the Potency entry in test [1], in test [2], in [8], in test [9] and in test [6] was “inactive” in each case. In test [7], the viability was 110%. Moreover, the Potency in [4] is 3.32 µM (active).
In the case of `CCn1c(N)c(C(=O)NC)c(=O)c2ccc(C#CC(C)(O)COC)nc21` (stereo not given), the Potency result in test [1], in [2], in test [8] and in [6] was “inactive” throughout. Further, the viability in test [7] was 91.1%. The Potency in test [9] was 23.5 µM (active).
As to `O=C(NCc1ccccc1)c1csc(Nc2ccncn2)n1`, the Potency entry in test [1] and in test [2] was “inactive” in each case. Besides, the Potency in [3] was 10.5 µM (active); in test [5], 10.5 µM (active); in [8], 18.6 µM (active); in test [9] it was 18.6 µM (active).
For `CCOc1cccc(CNC(=O)c2ccc(N3CCCC3)c(NC(=O)NCc3ccccc3)c2)c1`, in test [10], the Potency result was “inactive”.
`COc1ccc2[nH]c(S(=O)Cc3ncc(C)c(OC)c3C)nc2c1` (stereo not given): the Potency result in [1], in test [3], in test [5], in test [8], in test [9] and in test [6] was “inactive” each time. The viability in test [7] was 97.7%.
As to `Cc1ccc(-n2c(=O)c3c(cnn3C)n(CC(=O)Nc3cccc(Cl)c3)c2=O)cc1`, the Potency result in test [10] is “inactive”.
For `C[C@@H]1COC(Nc2ccc3ncnc(Nc4ccc(OCc5nccs5)c(Cl)c4)c3c2)=N1`, the Potency entry in [1] and in test [2] was “inactive” in each case. For the same molecule, the Potency in [4] was 18.6 µM (active); in test [5], 20.9 µM (active); in test [8], 26.3 µM (active).
As to `CCn1c(=O)c(-c2ccc(Cl)cc2Cl)cc2cnc(Nc3ccc(N4CCNCC4)c(F)c3)nc21`, the Potency entry in test [1] and in test [2] was “inactive” each time. For the same molecule, the Potency in test [4] was 0.525 µM (active); in [5], 0.105 µM (active); in [8], 0.525 µM (active).
In the case of `CCOc1ccc(NC(=O)Nc2cc3c(cc2N2CCCCC2)n(C)c(=O)n3C)cc1`, in test [10], the Potency result was “inactive”.
As for `Cc1cnc(Nc2ccc(F)cc2Cl)nc1-c1c[nH]c(C(=O)NC(CO)c2cccc(Cl)c2)c1` (stereo not given), the Potency entry in [1] is “inactive”. Besides, the Potency was 4.68 µM (active) in test [3] and 0.296 µM (active) in [4].
As for `Cc1cccc(-c2ccc(CN)cc2)c1`, the Potency entry in [10] is “inactive”.
With `O=C(CSc1nc2ncccc2[nH]1)Nc1cc(F)ccc1F`, the Potency entry in test [10] was “inactive”.
In the case of `Cc1c[nH]c2ncnc(N3CCC(CN)(C(=O)Nc4cccc(OC(=O)N(C)C)c4)CC3)c12`, the Potency entry in [1], in test [2] and in test [8] was “inactive” each time. For the same molecule, the Potency in [4] was 1.86 µM (active) and 1.05 µM (active).
Regarding `CCOc1ccc(NC(=O)NCCCN2CCN(c3ccc(OC)cc3)CC2)cc1`, the Potency entry in test [10] was “inactive”.
As for `CCc1cccc(C)c1NC(=O)CSc1nc2ccncc2[nH]1`, the Potency entry in [10] is “inactive”.
Same read-out and setting: then `O=C(CSc1nc2c(cnn2-c2ccc(F)cc2)c(=O)[nH]1)Nc1ccc(Br)cc1`, with “inactive”.
On the same count and under the same terms, then `Cn1ccc(Nc2ccc3nnc(-c4ccccn4)n3n2)n1`, with “inactive”; and `O=S(=O)(Nc1nc2ccccc2s1)c1ccc(NCc2ccc(Br)cc2O)cc1`, with 14.2 µM (active).
The same measure, in the same setting: then `CNC(=O)c1cccc(-c2ccc(C(C)(C)C#N)cc2)n1`, with 8.91 µM (active).
Consider `O=C1Cc2cc(S(=O)(=O)N3CCN(c4ccc(O)cc4)CC3)ccc2N1`, for which the Potency result in test [1] is “inactive”. For the same molecule, the Potency in test [11] was 11.3 µM (active).
Take `O=C(Nc1ccc([C@@H](O)[C@H]2COCC(=O)N2CCCc2ccccc2)cc1)C1CCC1`: the Potency entry in test [10] was “inactive”.
For the molecule `CC(C)NC(=O)COc1cccc(-c2nc(Nc3ccc4[nH]ncc4c3)c3ccccc3n2)c1`, the Potency entry in test [1], in test [2] and in test [8] was “inactive” throughout. Also, in [6], the Potency was 16.6 µM (active).
As for `CC(/C=C/C(=O)NO)=C\[C@@H](C)C(=O)c1ccc(N(C)C)cc1`, the Potency entry in test [1] was “inactive”. Further, the Potency is 0.372 µM (active) in [7]; 0.662 µM (active) in test [3]; 0.417 µM (active) in test [4]; 0.934 µM (active) in [5]; 1.05 µM (active) in [8]; 1.18 µM (active) in test [9]. Besides, in [6], the Potency is 1.18 µM (active).
With `Cn1cc(-c2cnn3c(N)c(Br)c(C4CCCNC4)nc23)cn1` (stereo not given), the Potency result in test [1] is “inactive”. The Potency was 10.5 µM (active) in [3], 0.468 µM (active) in test [4], 10.5 µM (active) in [5] and 5.25 µM (active) in test [8].
In the case of `[2H]C([2H])(Nc1nc(-c2ccccc2C([2H])(C([2H])([2H])[2H])C([2H])([2H])[2H])ncc1C)c1ccc(-n2ccnn2)cc1`, the Potency entry in test [1], in test [2] and in test [8] was “inactive” each time.
Take `CCc1ccccc1NC(=O)c1ccc(F)c(S(=O)(=O)N2CCN(c3cccc(Cl)c3)CC2)c1`: in test [10], the Potency entry is “inactive”.
Still for that read-out and setting: then `CCOc1ccc(NC(=O)CN2CCN(c3ccc(Cl)cc3)CC2)cc1`, with “inactive”; and `Cc1ccc(C(=O)c2cn(Cc3cccc(F)c3)c3nc(C)ccc3c2=O)cc1`, with “inactive”.
The same measure, in the same setting: then `Cc1cccc(-c2cccc(CN)c2)c1`, with “inactive”.
In the case of `CC(=O)N1CCN(c2ccc(N)cc2)CC1`, the Potency entry in test [1] is “inactive”. In addition, the Potency in [11] is 25.2 µM (active).
As to `Cc1ccnc(NC(=S)N2CCN(c3cc(Cl)cc(Cl)c3)CC2)c1`, the Potency in [1] was 2.24 µM (active); in test [11] it was 5.65 µM (active).
In the case of `CN(C(=O)c1cnc2n[nH]c(-c3ccccc3)c2n1)c1ccccc1`, the Potency result in test [10] is “inactive”.
As for `O=C(Nc1ccc(Oc2ccccc2)cc1)c1ccc(F)c(S(=O)(=O)N2CCN(c3cccc(Cl)c3)CC2)c1`, in test [10], the Potency result was “inactive”.
For `C=CC(=O)Nc1cccc(Nc2nc(Nc3ccc(N4CCN(C(C)=O)CC4)cc3OC)ncc2C(F)(F)F)c1`, the Potency result in test [1] is “inactive”. The Potency in test [7] is 14.8 µM (active); in test [3], 18.6 µM (active); in [4] it was 2.95 µM (active); in test [5], 4.17 µM (active); in test [8] it was 5.9 µM (active); in test [6], 18.6 µM (active).
For `O=C(c1ccc(/C=C/c2n[nH]c3ccccc23)cc1)N1CCNCC1`, the Potency result in test [1] and in test [2] was “inactive” each time. For the same molecule, the Potency in test [4] is 0.132 µM (active); in test [5], 3.72 µM (active); in [8], 3.32 µM (active); in test [9] it was 2.95 µM (active).
`Cc1c(NC(=O)OCC2COCCN2)cn2ncnc(Nc3ccc4c(cnn4Cc4cccc(F)c4)c3)c12` (stereo not given): the Potency result in test [1], in test [2] and in [8] was “inactive” in each case. The Potency in [4] is 18.6 µM (active); in test [9], 23.5 µM (active).
Consider `O=C(NCc1ccc(F)cc1)c1nc(-c2ccc(Cl)nc2)c2cnccn12`, for which the Potency entry in test [10] was “inactive”.
As for `COc1ccccc1-c1cnc2n[nH]c(-c3ccccc3C)c2n1`, the Potency result in test [10] is “inactive”.
For the molecule `Cc1cccc(-c2[nH]ncc2-c2ccc(F)c(-c3cnn(CCO)c3)c2)n1`, the Potency result in test [1], in test [2], in [8] and in [6] was “inactive” throughout.
In the case of `Fc1cccc(Cc2noc(-c3nc(-c4ccc5c(c4)OCO5)no3)n2)c1`, in [10], the Potency result is “inactive”.
Same read-out and setting: then `Cc1cc2nc3n(c(=O)c2n1CC(=O)Nc1ccc(Br)cc1F)CCC3`, with “inactive”.
Turning to `Nc1ccccc1S(=O)(=O)Nc1cccc2cccnc12`, the Potency entry in [1] and in [11] was “inactive” each time.
